# Unmarked numbers belong to inactive results. Inconclusive results are not listed. Active and inactive are the calls of the source. Calls follow the shape of the dose curve; as a rule, active = well fitted curve in the direction sought with a large enough effect; inconclusive = small, poorly fitted or top-dose-only effect, or another doubt; inactive = no such curve, though single readings can be large; an effect the other way counts as inactive or inconclusive.
# Target: Arylsulfatase A (Homo sapiens) (UniProt P15289)
# Sequence (P15289 whole entry, looked up): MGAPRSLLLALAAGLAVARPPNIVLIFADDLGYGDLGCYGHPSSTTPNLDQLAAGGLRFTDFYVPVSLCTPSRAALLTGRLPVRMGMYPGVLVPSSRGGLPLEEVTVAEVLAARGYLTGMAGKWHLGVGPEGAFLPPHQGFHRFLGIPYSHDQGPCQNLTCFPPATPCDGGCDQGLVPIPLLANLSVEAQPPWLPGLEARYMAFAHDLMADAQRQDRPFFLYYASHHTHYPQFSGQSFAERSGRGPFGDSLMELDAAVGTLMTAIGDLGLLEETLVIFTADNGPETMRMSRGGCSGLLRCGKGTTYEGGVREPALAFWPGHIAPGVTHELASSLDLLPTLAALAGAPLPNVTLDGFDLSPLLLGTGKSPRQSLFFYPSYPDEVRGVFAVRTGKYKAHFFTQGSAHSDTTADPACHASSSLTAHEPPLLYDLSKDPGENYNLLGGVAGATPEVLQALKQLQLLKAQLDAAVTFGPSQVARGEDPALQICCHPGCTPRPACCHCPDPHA
# Test: qHTS screen for enhancers of Arylsulfatase A (ASA1): LOPAC Validation Assay (AID 720538); as to activity change, positive = activation: 0% is about no effect
# Details: ASA enzyme activity, LOPAC qHTS enhancer assay; series mostly up to 57.5 µM; activity change, positive = activation: at the top concentration
# Summary of the method: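 Cell-based enhancement test: residual ASA activity in SV40-transformed I179S patient fibroblasts is measured by pNCS turnover (0.5mM final, 14h, room temperature) following 48h compound incubation; higher fluorescence indicates activation.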
SMILES,"activity change, positive = activation [%]",outcome
Nc1ccc(CCNc2ncnc3c2ncn3C2OC(CO)C(O)C2O)cc1 (stereo unspecified),-30.3,
CCCCCCN(CCCCCC)C(=O)Cc1c(-c2ccc(F)cc2)[nH]c2ccccc12,-8.2,
N[C@H](C(=O)O)[C@H](O)C(=O)O,-7.76,
CNc1ncnc2c1ncn2[C@H]1C[C@H](OP(=O)(O)O)[C@@H](COP(=O)(O)O)O1,,inactive
O=c1[nH]ccc2c(O)cccc12,-27.8,
O=C1Cc2c([nH]c3ccc(Br)cc23)-c2ccccc2N1,,inactive
C=C1C(=O)O[C@@H]2[C@H]3O[C@]3(C)CCC=C(C)CC[C@@H]12,-14.2,
N#CC(C#N)=C(N)/C(C#N)=C/c1ccc(O)cc1,-38.2,
CC[C@H](NC(=O)c1c(C)c(-c2ccccc2)nc2ccccc12)c1ccccc1,-21.4,
C[C@H](O)C(=O)C1=Nc2c(nc(N)[nH]c2=O)NC1,-8.78,
CCN1C(=O)C=CC1=O,,inactive
CNCCc1cnc(CCC(c2ccccc2)c2ccccc2)[nH]1,6.83,
COc1cc(C(O)CO)ccc1O (stereo unspecified),,inactive; inhibitor; fitted 0.9528 uM
NC1C=CC=C(C(=O)O)C1 (stereo unspecified),-12.8,
O=C(O)/C=C/c1cnc[nH]1,-38.3,
CN1CCC2(CCN3CCc4c(oc5ccccc45)C3C2)N(C)C1=O (stereo unspecified),,inactive
CN1Cc2sccc2C(c2ccc(O)c(O)c2)C1 (stereo unspecified),,inactive; inhibitor; fitted 1.0691 uM
C=C1C[C@@]23CC[C@H]4[C@@](C)(CCC[C@@]4(C)C(=O)O)[C@@H]2CC[C@]1(O)C3,1.09,
Cc1nc2n(c(=O)c1CCN1CCC(c3noc4cc(F)ccc34)CC1)CCCC2O (stereo unspecified),-60.6,

SMILES,"activity change, positive = activation [%]",outcome
[N-]=[N+]=Nc1ccc(C(=O)CSC[C@H](NC(=O)CC[C@H](N)C(=O)O)C(=O)NCC(=O)O)cc1,-7.45,
N#Cc1cc2nc(O)c(O)nc2cc1[N+](=O)[O-],-9.64,
NOCC(=O)O,-18.2,
c1ccc(C(NCCNC(c2ccccc2)c2ccccc2)c2ccccc2)cc1,-5.94,
Cc1cc(Cn2cnc3c2C[C@@H](C(=O)O)N(C(=O)C(c2ccccc2)c2ccccc2)C3)ccc1N,24.5,
N[C@H](C(=O)O)[C@H]1C[C@@H]1C(=O)O,-35.7,
CCN(CC)CCCCCCCCOC(=O)c1cc(OC)c(OC)c(OC)c1,-32.4,
Nc1ncnc2c1nc(Br)n2C1OC2COP(=O)(O)O[C@@H]2C1O (stereo partly specified),-13.3,
COc1cc(C(O)C(=O)O)ccc1O (stereo unspecified),,inactive
CC(C)C[C@H](NC(=O)C1OC1C(=O)O)C(=O)NCCCCN=C(N)N (stereo partly specified),,inactive; inhibitor; fitted 1.9012 uM
COCc1nc2c([nH]1)c(=O)n(C)c(=O)n2CC(C)C,,inactive
CC(=O)NCCc1c[nH]c2ccc(O)cc12,25.1,
N[C@@H](Cc1ccc(F)cc1)C(=O)O,,inactive
NC1CCN(O)C1=O (stereo unspecified),-37.5,
NC(C(=O)N[C@@H]1C(=O)N2C(C(=O)O)=C(Cl)CS[C@H]12)c1ccccc1 (stereo partly specified),-79.8,
O=C1C2C=CC=CC2=NC(=S)N1CCN1CCC(=C(c2ccc(F)cc2)c2ccc(F)cc2)CC1 (stereo unspecified),,inactive
OCC1NCC(O)C(O)C1O (stereo unspecified),,inactive
CSC(N)=NCCC[C@H](N)C(=O)O,-47.1,
CC1C(=O)N(C)C(=O)c2nc[nH]c21 (stereo unspecified),-14.2,

# Tested on: not listed separately
# Test: qHTS for compounds that reverse cellular toxicity of Amyloid beta (A-beta) peptide in yeast: LOPAC Validation Assay (AID 720559);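 also: plate controls were DMSO for no effect and equimolar ferric chloride plus clioquinol rescue for full effect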
# Details: yeast expressing A-beta; series mostly up to 46.1 µM; growth rescue, positive = activation: at the top concentration
# Summary of the method: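 Here, A-beta-toxic yeast grow with test compounds at 30 C for 48 hr before optical density at 600 nm is recorded; data are normalized against DMSO and the FeCl3-clioquinol control.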
row,SMILES,"growth rescue, positive = activation [%]"
1,Nc1ccc(CCNc2ncnc3c2ncn3C2OC(CO)C(O)C2O)cc1 (stereo unspecified),0.6
2,CCCCCCN(CCCCCC)C(=O)Cc1c(-c2ccc(F)cc2)[nH]c2ccccc12,3.28
3,N[C@H](C(=O)O)[C@H](O)C(=O)O,-6.22
4,CNc1ncnc2c1ncn2[C@H]1C[C@H](OP(=O)(O)O)[C@@H](COP(=O)(O)O)O1,-2
5,O=c1[nH]ccc2c(O)cccc12,-3.18
6,O=C1Cc2c([nH]c3ccc(Br)cc23)-c2ccccc2N1,0.494
7,C=C1C(=O)O[C@@H]2[C@H]3O[C@]3(C)CCC=C(C)CC[C@@H]12,-11.9
8,N#CC(C#N)=C(N)/C(C#N)=C/c1ccc(O)cc1,1.09
9,CC[C@H](NC(=O)c1c(C)c(-c2ccccc2)nc2ccccc12)c1ccccc1,-12.2
10,C[C@H](O)C(=O)C1=Nc2c(nc(N)[nH]c2=O)NC1,-7.8
11,CCN1C(=O)C=CC1=O,-7.29
12,CNCCc1cnc(CCC(c2ccccc2)c2ccccc2)[nH]1,-5.49
13,COc1cc(C(O)CO)ccc1O (stereo unspecified),-3.02
14,NC1C=CC=C(C(=O)O)C1 (stereo unspecified),-6.34
15,O=C(O)/C=C/c1cnc[nH]1,-1.63
16,CN1CCC2(CCN3CCc4c(oc5ccccc45)C3C2)N(C)C1=O (stereo unspecified),-0.0624
17,CN1Cc2sccc2C(c2ccc(O)c(O)c2)C1 (stereo unspecified),-6.21
18,C=C1C[C@@]23CC[C@H]4[C@@](C)(CCC[C@@]4(C)C(=O)O)[C@@H]2CC[C@]1(O)C3,1.22
19,Cc1nc2n(c(=O)c1CCN1CCC(c3noc4cc(F)ccc34)CC1)CCCC2O (stereo unspecified),18.8

row,SMILES,"growth rescue, positive = activation [%]"
1,[N-]=[N+]=Nc1ccc(C(=O)CSC[C@H](NC(=O)CC[C@H](N)C(=O)O)C(=O)NCC(=O)O)cc1,6.54
2,N#Cc1cc2nc(O)c(O)nc2cc1[N+](=O)[O-],-1.44
3,NOCC(=O)O,-3.95
4,c1ccc(C(NCCNC(c2ccccc2)c2ccccc2)c2ccccc2)cc1,-0.304
5,Cc1cc(Cn2cnc3c2C[C@@H](C(=O)O)N(C(=O)C(c2ccccc2)c2ccccc2)C3)ccc1N,-3.99
6,N[C@H](C(=O)O)[C@H]1C[C@@H]1C(=O)O,1.36
7,CCN(CC)CCCCCCCCOC(=O)c1cc(OC)c(OC)c(OC)c1,-5.35
8,Nc1ncnc2c1nc(Br)n2C1OC2COP(=O)(O)O[C@@H]2C1O (stereo partly specified),0.67
9,COc1cc(C(O)C(=O)O)ccc1O (stereo unspecified),-0.937
10,CC(C)C[C@H](NC(=O)C1OC1C(=O)O)C(=O)NCCCCN=C(N)N (stereo partly specified),-6.43
11,COCc1nc2c([nH]1)c(=O)n(C)c(=O)n2CC(C)C,-5.73
12,CC(=O)NCCc1c[nH]c2ccc(O)cc12,3.57
13,N[C@@H](Cc1ccc(F)cc1)C(=O)O,1.15
14,NC1CCN(O)C1=O (stereo unspecified),-0.536
15,NC(C(=O)N[C@@H]1C(=O)N2C(C(=O)O)=C(Cl)CS[C@H]12)c1ccccc1 (stereo partly specified),5.92
16,O=C1C2C=CC=CC2=NC(=S)N1CCN1CCC(=C(c2ccc(F)cc2)c2ccc(F)cc2)CC1 (stereo unspecified),23.7
17,OCC1NCC(O)C(O)C1O (stereo unspecified),-4.35
18,CSC(N)=NCCC[C@H](N)C(=O)O,0.962
19,CC1C(=O)N(C)C(=O)c2nc[nH]c21 (stereo unspecified),-7.65

# — PubChem BioAssay (NCATS)
